# NadD inh = blocks S. aureus nicotinate mononucleotide adenylyltransferase. purified NadD enzyme, colorimetric absorbance read-out. inhibition, % at 20 µM. 360,000 compounds, 0.78% hits. AID 602399; in the data active = inhibition above about 26%
# MPTP block = permeability transition pore inhibition. inhibition, % at 10 µM. 360,000 compounds, 1.4% hits. isolated mouse mitochondria, Ca2+ swelling absorbance, 30 min;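 active = inhibition of 50% or more, scaled per plate between neutral and stimulator controls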
# aDG glyco act = alpha-DG glycosylation activation. Pro5-aDG cells, alpha-DG glycosylation AlphaScreen (IIH6); 0% Pro5, 100% B10-LARGE cell signal. activation, % at 10 µM. 360,000 compounds, 0.22% hits;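 active = activation of at least 8% versus controls, or a plate z-score of at least 8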;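 note: Pro5 are CHO cells carrying HIG-tagged alpha-DG that lacks glycosylation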
# TAG inh = reduces triacylglycerol accumulation in H9c2 cells | Nile Red lipid (TAG) fluorescence; cells loaded with 200 µM oleic acid | inhibition, % at 12.5 µM | 230,000 compounds, 0.66% hits;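 active = pattern-corrected inhibition of lipid staining of at least 50% with the nuclear-stain viability signal not falling by more than 50%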
# H9c2 TAG conf = triacylglycerol accumulation inhibition, confirmation. shares compounds with TAG inh. H9c2 lipid accumulation, Nile Red fluorescence; cells loaded with 200 µM oleic acid. inhibition, % at 12.5 µM. 990 compounds, 71% hits;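 active = mean inhibition across replicates of 40% or more; inactive = mean inhibition below 40%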
# Numbers stand for hits; – = inactive; · = no result given. Hits are enriched below; roughly 2.7% of the tested compounds scored in any of these assays.
SMILES,NadD inh,MPTP block,aDG glyco act,TAG inh,H9c2 TAG conf
O=C(CCNS(=O)(=O)c1ccc(F)c(F)c1)NCCN1CCOCC1,–,–,–,–,·
COC(=O)C1=C(C)NC(=O)/C1=C\c1cc(C)n(-c2ccccc2)c1C,–,–,–,–,·
Cc1cc(N2CCOCC2)nc2ccc(NC(=O)C3CCC(C)CC3)cc12 (configuration not stated),–,–,–,54,–
COc1cc(Cn2c(-c3nonc3N)nc3ccccc32)ccc1C,–,–,–,66,62
COc1ccc(CC2=C(O)c3ccccc3C(=O)C2=O)cc1,–,–,–,·,·
Cc1cccc(C)c1-n1nnnc1C(c1ccnc2ccccc12)N1CCN(C(=O)OC(C)(C)C)CC1 (configuration not stated),–,–,–,·,·
CCOc1ccc(CCNC(=O)Cn2c(-c3nonc3N)nc3ccccc32)cc1OCC,–,–,–,57,–
CC(C)(CNC(=O)c1ccc(-c2cccc(C(F)(F)F)c2)o1)N1CCOCC1,–,–,–,–,·
COc1cccc(-c2cccc(-c3nc(C(=O)NCc4ccc5c(c4)OCO5)cc4c3[C@H](CCO)N(S(=O)C(C)(C)C)C4)c2)c1 (some centres not stated),–,–,–,·,·
CCOC(=O)C1(C)CCCN(C(=O)C(c2ccccc2)c2ccccc2)C1 (configuration not stated),–,–,–,–,·
O=c1ccc2nc3ccccc3sc-2c1,–,–,–,·,·
CCOc1ccc2nc(NC(=O)C3CCCN(S(=O)(=O)c4c(C)noc4C)C3)sc2c1 (configuration not stated),–,–,–,57,75
Cc1sc(NC(=O)CN2CCOCC2)c(C#N)c1C,–,–,–,–,·
Cc1ccc(CNC(=O)COC(=O)c2nc(-c3ccccc3)oc2C)cc1,–,–,–,–,·
CN1C(=O)/C(=C\c2ccccc2OCc2ccccc2)SC1=S,–,–,–,·,·
CN(C)c1cccc(CNC(=O)c2ccc3sc([C@@H]4O[C@H](CO)[C@H](O)[C@H](O)[C@H]4O)nc3c2)c1,–,–,–,–,·
COc1ccccc1-c1cnc(C(O)c2ccc(Cl)c(Cl)c2)[nH]1 (configuration not stated),–,–,–,–,·
CC(C)(C)OC(=O)N1CCN(c2ccc(NC(=O)Cn3nnc(-c4ccccc4)n3)cc2)CC1,–,–,–,62,–
C(=N\Nc1nc2ccccc2[nH]1)/C1CCCCC1,–,–,–,74.1,–
CCOc1ccc(CCNC(=O)CN2CCN(Cc3ccccc3C)C2=O)cc1OCC,–,–,–,60,54
CCOc1ccc(OCC(O)CNC2CCN(Cc3ccccc3)CC2)cc1 (configuration not stated),–,–,–,–,·
COc1ccc(NC(=S)N(CCCN2CCCC2)Cc2cccn2Cc2ccc(Cl)cc2)cc1Cl,–,–,–,71,56
CN(C)CCNC(=O)c1cccc2ccc(-c3ccc(-c4ccccc4)cc3)nc12,–,–,–,60.4,65.6
COc1ccc(NC(=O)c2cccc([N+](=O)[O-])c2)cc1,–,–,–,–,·
COc1ccc(OC)c(NS(=O)(=O)c2ccc(N3CCCC3=O)cc2)c1,–,–,–,57,42
SMILES,NadD inh,MPTP block,aDG glyco act,TAG inh,H9c2 TAG conf
O=C(C[C@H]1C/C=C\CC[C@@H](Cc2ccc(F)cc2)C(=O)OC[C@H]2CCCN2C1=O)N[C@@H](CO)Cc1ccccc1,–,–,–,–,·
CCOC(=O)[C@@H]1[C@H]2COc3ccccc3[C@@H]2N2C(=O)N(c3cccc(Cl)c3)C(=O)[C@]12C,–,–,–,–,·
Cc1cc2nc(C(C)(C)C)c(Cc3ccsc3)n2c(C)c1Br,–,–,–,·,·
COc1ccc(NS(=O)(=O)c2cc([N+](=O)[O-])ccc2N/N=C\c2c(C)[nH]c3ccccc23)cc1,–,–,–,–,·
COc1ccc(-c2sc3ccc(N4CCOCC4)cc3c2C#CC(C)(C)O)cc1,–,–,–,64,53
CC[C@H](C)[C@H](NC(N)=O)C(=O)NCCc1ccc(OC)c(OC)c1,–,–,–,94.0,–
COc1ccc(Nc2oc(-c3ccc(Cl)cc3)nc2C#N)cc1,–,–,–,54,52
Cc1ccc(CC2(OCCN(C)C)CCC(C(C)(C)C)CC2)cc1 (configuration not stated),–,–,–,83.8,62.6
COc1cc(C2C(C#N)=C(N)Oc3cc4c(cc32)OCO4)cc(OC)c1OC (configuration not stated),–,–,–,51,71
COc1cccc(-c2cc3nc(-c4ccccc4)cc(=O)n3[nH]2)c1,–,–,–,·,·
Cc1ccc(NC(=O)COc2ccccc2)cc1Cl,–,–,–,·,·
COc1ccc2cc3cc(C(=O)NCC4COc5ccccc5O4)oc3nc2c1 (configuration not stated),–,–,–,56.9,–
CCN1CCN(c2cc(C)c3cc(NC(=O)c4ccc(Br)o4)ccc3n2)CC1,–,–,–,58,–
CCCCOc1ccccc1NC(=O)Cn1c(-c2nonc2N)nc2ccccc21,–,–,–,73,64
CCC(C)c1ccc(OCC(=O)Nc2cccc(C(=O)Nc3ccc(C(=O)O)cc3)c2)cc1 (configuration not stated),–,–,–,–,·
Cc1ccccc1NS(=O)(=O)c1ccc(N2CCCC2=O)cc1,–,–,–,58,–
O=C(CCC1CCCCC1)NCCN1C2=NC[C@@H](Cc3ccccc3)N2C[C@H]1Cc1ccc(O)cc1,–,–,–,62.9,62.1
COc1ccccc1CN(C)C(=O)CSCC(=O)Nc1ccccc1F,–,–,–,–,·
COc1ccc2c(c1)c(CC(=O)Nc1ccc(C)cc1)c(C)n2C(=O)c1ccc(Cl)cc1,–,–,–,61.5,49.7
Cc1cccc(NC(=S)NNc2cccc(Cl)c2)c1,–,–,–,·,·
N#C/C(=C\c1ccc(N2CCCCC2)c([N+](=O)[O-])c1)c1nn(-c2ccccc2)c(N)c1C#N,–,–,–,·,·
N#Cc1ccccc1NC(=O)COC(=O)/C=C/c1cn(-c2ccccc2)nc1-c1ccc(Cl)cc1,–,–,–,–,·
O=C1COc2ccc(C(=O)CSc3nc4ccccc4c(=O)n3-c3ccc(Cl)c(Cl)c3)cc2N1,–,–,–,61.3,65.9
Cc1onc(-c2ccccc2)c1C(=O)N/N=C/c1ccco1,–,–,–,–,·
CCN(C[C@H]1N[C@@](C)(C(=O)OC)[C@H]2C(=O)N(Cc3ccccc3)C(=O)[C@@H]12)C(=O)c1ccccc1,–,–,–,–,·
SMILES,NadD inh,MPTP block,aDG glyco act,TAG inh,H9c2 TAG conf
COc1ccccc1CNC(=O)CCN=C1NS(=O)(=O)c2ccccc21,–,–,–,–,·
Cc1occc1C(=O)NC(C)CCc1ccccc1 (configuration not stated),–,–,–,50.8,54.2
COc1ccc(C(=O)Nc2ccc3c(c2)C(=O)N(C)C3=O)cc1OC,–,–,–,·,·
O=C(N/N=C/c1ccc(Sc2nc3ccccc3[nH]2)o1)c1ccncc1,–,–,–,·,·
COc1ccc([C@H]2C[C@H](O)[C@@H](n3cc(-c4ccc(F)cc4)nn3)CN2Cc2cccs2)cc1,–,–,–,59,52
C#CCOCCOCCOCCNc1nc(N2CCN(C(=O)CCCCCCCCCCNC(=O)[C@H](CO)n3cc(CCCSC)nn3)CC2)nc(N2CCN(C(=O)CCCCCCCCCCNC(=O)[C@H](CCCCN)n3cc(CCO)nn3)CC2)n1,–,–,–,·,·

# Assay outcomes (PubChem)
